Assay results published in the supplement of paper PMC12636033.
± gives the standard deviation of the averaged measurements. Whole data set: some 33,000 sequences, median “E-score (rank enrichment, -0.5 to 0.5)” near -0.0068, cut for the highest 2% near 0.24. This is one part of a sample in which the highest values are shown more often than they occur.

test system: muMax20 (Max(13-93) K31hArg/K57hArg, M65Nle); assay: PBM 8-mer E-score (E-score (rank enrichment, -0.5 to 0.5)); higher = stronger preferential binding
Experimental: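 Protein binding microarray (universal PBM chip covering all 10-mers in fixed probe flanks) with chemically synthesized human Max(13-93) bHLH-LZ analogs (not full-length Max) bearing noncanonical residues (hArg, Tha, Aib, Nle at 65) and aromatic Cys staples. Read-out per 8-mer (and its reverse complement): E-score (rank-based enrichment, -0.5 to 0.5) and Z-score of median probe intensity.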

Row | Sequence | PBM 8-mer E-score
1 | GCATGATA | 0.249 ± 0.015
2 | CTATCAGC | 0.0217 ± 0.00023
3 | CACACATA | 0.12 ± 0.12
4 | ATAAATAT | 0.319 ± 0.01
5 | TAAATGAA | 0.114 ± 0.11
6 | CGCGTGAG | 0.122 ± 0.034
7 | ATGGCATG | 0.0857 ± 0.18
8 | ACGTGTTA | 0.321 ± 0.015
9 | AATAGGGA | 0.142 ± 0.022
10 | ATCTCCAT | 0.0165 ± 0.085
11 | TACGGCAA | 0.0936 ± 0.016
12 | TCGAGAGA | -0.0503 ± 0.027
13 | CAAAGCTC | -0.178 ± 0.079
14 | AATTGCCA | 0.0456 ± 0.0012
15 | AACATGTC | 0.12 ± 0.025
16 | ACTGGCTA | -0.11 ± 0.0093
17 | CAAAAACG | 0.111 ± 0.068
18 | AACATTGG | -0.0243 ± 0.2
19 | TCATATAA | 0.227 ± 0.06
20 | CATTTATA | 0.175 ± 0.032
21 | CGCACGCG | 0.171 ± 0.035
22 | CTCGACGA | -0.142 ± 0.024

Row | Sequence | PBM 8-mer E-score
23 | CACGTGGG | 0.447 ± 0.062
24 | GTAGCTCA | -0.0957 ± 0.0039
25 | GACATATA | 0.0588 ± 0.11
26 | ACGTGACG | 0.271 ± 0.058
27 | CATAAATA | 0.318 ± 0.035
28 | CAAGGTAA | 0.0156 ± 0.05
29 | TTAATAAA | 0.238 ± 0.028
30 | CGTGTATC | 0.238 ± 0.025
31 | CTGGAAGA | 0.0596 ± 0.037
32 | GTATATAA | 0.202 ± 0.069
33 | CAAACCCA | 0.212 ± 0.0064
34 | AAAGATAG | 0.0409 ± 0.14
35 | AACTGGCG | -0.0858 ± 0.061
36 | GACCCAAC | -0.034 ± 0.061
37 | TATGCCCA | -0.151 ± 0.043
38 | CCCAATTA | 0.187 ± 0.097
39 | AACAAATC | 0.243 ± 0.016
40 | CAAGCATG | 0.134 ± 0.038
41 | ATGTAAAA | 0.221 ± 0.049
42 | AAATGTGC | 0.121 ± 0.067
43 | GTGAGCGA | -0.125 ± 0.059
44 | ACGTGACC | 0.302 ± 0.02

Row | Sequence | PBM 8-mer E-score
45 | GCCTCTCC | 0.0347 ± 0.12
46 | ACGTGCAC | 0.334 ± 0.11
47 | GCACATAA | 0.151 ± 0.038
48 | GGGTACAA | 0.0175 ± 0.13
49 | AAGGAGAA | 0.172 ± 0.0052
50 | ATCTCAAG | -0.0469 ± 0.0077
51 | ATCAAGCA | 0.012 ± 0.021
52 | AATAAAGG | 0.0493 ± 0.095
53 | AAAAAACA | 0.272 ± 0.11
54 | CAATAACA | 0.26 ± 0.066
55 | ATTGTATA | 0.131 ± 0.13
56 | ACATCATG | 0.07 ± 0.031
57 | CTGAGTTA | -0.0809 ± 0.031
58 | ATACTAGG | 0.138 ± 0.032
59 | CAAGCGCC | -0.192 ± 0.11
60 | ATCAGCGC | -0.0642 ± 0.0034
61 | TAATTTGA | 0.0569 ± 0.0096
62 | AAATACTA | 0.193 ± 0.081
63 | AGATGTGC | -0.0232 ± 0.13
64 | CACGTGTA | 0.444 ± 0.054
65 | ACCCACGC | 0.109 ± 0.027
66 | ATTCCACA | 0.101 ± 0.1

Row | Sequence | PBM 8-mer E-score
67 | AAGCGAAC | -0.038 ± 0.12
68 | AATTAGTA | 0.28 ± 0.034
69 | ACACGAAC | 0.122 ± 0.011
70 | GTAACAAA | 0.197 ± 0.067
71 | ACATATGC | 0.105 ± 0.011
72 | CATGTGTC | 0.117 ± 0.14
73 | CTACAAAA | 0.0991 ± 0.063
74 | CCATGGTC | -0.1574 ± 0.0011
75 | CGCAGAGA | -0.0723 ± 0.14
76 | ATAATAGA | 0.0729 ± 0.052
77 | TATTAGAA | 0.268 ± 0.0096
78 | CCTTTTCA | 0.295 ± 0.091
79 | AAATAAAT | 0.156 ± 0.054
80 | AGCACCTG | -0.0212 ± 0.043
81 | GGCTGACA | -0.104 ± 0.086
82 | ATCACATC | 0.00749 ± 0.048
83 | CGCTCGAA | -0.156 ± 0.0039
84 | CTAAATTA | 0.0189 ± 0.047
85 | ATGTGGCA | 0.0287 ± 0.095
86 | CCACCCCA | 0.261 ± 0.066
